# From PubChem BioAssay
# HCV inhibitor – HCV inhibition. Potency, µM (doses to about 41.8 µM), for inactives: at the top dose activity change, negative = inhibition, usual class: inhibitors. Huh7.5.1 HCVcc-Cre infection, luciferase reporter, 44 h. AID 651820. 3.4% of 340,000 active; also: potency is read from the fitted curve at half-maximal effect; % is scaled to controls: 0 for no effect and ±100 for the full control effect
#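 HCVcc-Cre virus at an moi near 0.5 was added right after compound to cells cultured 4 h from seeding (1,000 cells/well). Luciferase activity was determined 44 h later, 15 min after substrate addition at RT.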
# Pf growth 96h – P. falciparum growth inhibition at 96 hour, primary screen for plastid delayed-death inhibitors; Potency, µM (highest dose often 28.7 µM), inactives show top-dose activity change, negative = inhibition, hits mostly inhibitors; AID 504834; 6.9% of 320,000 active; P. falciparum luciferase reporter growth, 96 h; also: potency is read from the fitted curve at half-maximal effect; % is scaled to controls: 0 for no effect and ±100 for the full control effect
#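 P. falciparum expressing integrated firefly luciferase grown in erythrocytes (2% hematocrit, 0.05% parasitemia final) with compounds for 96 hours at 37 C, 5% CO2. Growth inhibition read as loss of luminescence after adding luciferase detection reagent.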
# HCMV inh – inhibitors of human cytomegalovirus. HFF cells, HCMV-luciferase reporter, 72 h; hits give low values. activity change, negative = inhibition, % at 57.5 µM. 4.5% of 410,000 active. AID 1259415; in the data active = activity change below about -60%; inconclusive = no clear call, values can overlap the other calls; inactive = above about -39%; also: % is scaled to controls: 0 for no effect and ±100 for the full control effect
#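 HFF cells seeded 16 h at 37C, treated with compounds, infected with luciferase-reporter HCMV at MOI 1 PFU/cell; luciferase read at 72 h post infection, normalized to buffer-only and Salinomycin controls.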
# Pf growth 48h – inhibits P. falciparum growth in the first generation, 48 h | P. falciparum luciferase growth in erythrocytes, 48 h | Potency, µM (highest dose often 28.7 µM), for the others: at the top dose activity change, negative = inhibition, usual class: inhibitors | 5.9% of 310,000 active; also: potency is read from the fitted curve at half-maximal effect; % is scaled to controls: 0 for no effect and ±100 for the full control effect
#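 Here the parasites carry a stable luciferase gene and grow inside erythrocytes in Albumax-based RPMI medium with compound for one erythrocytic cycle. Activity is scored as loss of luminescent signal.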
# Sm TGR block – S. mansoni TGR enzyme inhibition. Q962Y6. purified TGR, DTNB reduction, TNB absorbance 405 nm. Potency, µM (doses to about 114 µM), for inactives: at the top dose activity change, negative = inhibition, usual class: inhibitors. 3% of 360,000 active; also: potency is read from the fitted curve at half-maximal effect; % is scaled to controls: 0 for no effect and ±100 for the full control effect; nearly all actives have a fitted effect of over 60% in size
#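 First, TGR (20 nM dispensed) and NADPH were mixed with compound. Second, a 15 min room-temperature incubation followed. Third, further NADPH and then DTNB were added to start the reaction. Finally, TNB absorbance was monitored kinetically.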
# SARS PLP yeast – blocks SARS-CoV papain-like protease in a yeast assay; S. cerevisiae expressing SARS-CoV PLpro, growth rescue; Potency, µM (titrated, usually from 32.9 µM), inactives show top-dose activity, positive = growth rescue, usual class: activators; 0.19% of 330,000 active; AID 485353; calls by dose curve; also: potency is read from the fitted curve at half-maximal effect; 0% is about no effect; nearly all actives have a fitted effect of over 55% in size
# The depositor's hits bear a star; ? = inconclusive; . = not tested or not shown; + = active, no number; [ ] = dose if it differs, or a comment. Only some compounds are listed: those with a hit (about 15% of all), similar ones and a draw of the others. Unless noted, calls follow the shape of the dose curve; as a rule, active = well fitted curve in the direction sought with a large enough effect; inconclusive = small, poorly fitted or top-dose-only effect, or another doubt; inactive = no such curve, though single readings can be large; an effect the other way counts as inactive or inconclusive.
SMILES,HCV inhibitor,Pf growth 96h,HCMV inh,Pf growth 48h,Sm TGR block,SARS PLP yeast
CCOC(=O)C1CCC(CN(Cc2ccc(OC)cc2)S(=O)(=O)c2ccc(F)c(C(=O)Nc3cc(Cl)ccc3OC)c2)CC1 (stereo unspecified),.,.,-1.9,.,6.4%,.
Cc1cc(C)c2sc(N(CCCN(C)C)C(=O)c3ccc(S(=O)(=O)N4CCCc5ccccc54)cc3)nc2c1,?,?,-60.6*,9.28µM*,4.6%,-2.5%
Nc1nc(N)nc(-c2cccc([N+](=O)[O-])c2)n1,.,.,7.9,.,.,.
O=S(=O)(NCC(c1ccco1)S(=O)(=O)c1cccs1)c1ccc(F)c(C(F)(F)F)c1 (stereo unspecified),.,.,-30.3,.,0.1µM*,.
COc1ccc2c(c1)[C@H]1[C@H](CO2)[C@H](c2ccccc2)[C@]2(C)C(=O)Nc3cc(OC)c(OC)cc3C(=O)N12,10µM*,?,?,9.28µM*,-17.8%,-1.4%
CCc1ccc(C(=O)c2cn(CC(=O)Nc3cccc(OC)c3)c3cc4c(cc3c2=O)OCO4)cc1,.,.,2.2,.,6.6%,.
Cc1cnc(NC(=O)c2nn(C)cc2[N+](=O)[O-])s1,?,36.0%,-99.0*,49.4%,.,0.4%
CCOc1cc(C2NC(=O)NC(C)=C2C(=O)OCc2ccccc2)ccc1O (stereo unspecified),-27.0%,-10.2%,-5.6,2.33µM*,-2.9%,3.1%
CCN(CC1COc2ccccc2O1)C(=S)Nc1ccccc1 (stereo unspecified),-28.7%,356.5%,-23.0,37.7%,-1.3%,11.2%
CC(C#N)(NC(=O)CN1CCN(S(=O)(=O)c2cccc(F)c2)CC1)C1CC1 (stereo unspecified),.,.,20.0,.,.,.
Cc1cc(N2CCN(C/C=C/c3ccccc3)CC2)n2ncnc2n1,?,?,-91.3*,0.0%,1.9%,9.7%
CC(NC(=O)[C@H](Cc1c[nH]c2ccccc12)NC(=O)[C@@H]1Cc2ccccc2CN1)c1ccccc1 (stereo partly specified),?,?,.,?,-17.8%,-8.8%
COc1ccc(CNC(=O)CC[C@H]2O[C@@H](n3cnc4c(NC(=O)c5ccccc5)ncnc43)[C@H](O)[C@@H]2O)cc1,.,.,23.7,.,.,.
Cc1csc(N/N=C/c2ccccn2)n1,?,?,-102.6*,-41.2%,-29.7%,-17.0%
Cc1cc(NC(=O)/C=C/C(=O)N(CC(=O)NC2CCCC2)c2cccc3ccccc23)no1,4.3%,0.8%,-29.2,10.4µM*,-25.7%,2.2%
Cc1cc(C)cc(NC(=O)[C@H](Cc2c[nH]c3ccccc23)NC(=O)[C@@H]2Cc3ccccc3CN2)c1,?,?,.,9.28µM*,-16.0%,-6.5%
COC(=O)C1=C(C)NC(=S)NC1c1ccc(OC(=O)c2ccco2)cc1 (stereo unspecified),2.2%,?,2.4,17.8%,0.0%[57.1 µM],-0.2%
CCN1CCN(c2ccc(S(=O)(=O)N3CCCCC3)cc2NC(=O)c2cccc(Cl)c2)CC1,?,8.28µM*,-0.6,?,7.1%,8.5%
COc1ccc(-c2noc(CSc3nc(N)cc(=O)[nH]3)n2)cc1,25.1µM*,53.3%,-28.4,73.2%,-11.7%,-2.6%
CCN(CC)c1ccc(C(=O)N/N=C(\C)c2cccnc2)cc1,?,-5.6%,-9.0,?,-16.0%,-2.1%
S=C(Cc1cccnc1)N1CCOCC1,8.0%,31.6%,.,-20.4%,-1.1%,-22.3%
CC(=O)N(C)C[C@@H]1OCc2ccccc2-c2c(n(C)c3ccccc23)C(=O)N([C@@H](C)CO)C[C@@H]1C,.,.,10.1,.,.,.
Cc1ccc(N(CC(=O)NCCc2ccccc2)S(=O)(=O)c2c(C)noc2C)cc1,0.7%,.,-9.4,?,-4.4%,0.8%
Cc1ccc2cc(C(c3nnnn3Cc3ccccc3)N3CCc4ccccc43)c(=O)[nH]c2c1 (stereo unspecified),?,6.57µM*,-6.7,.,3.5%,3.7%
CCCCCCCCN1C(=O)[C@H](CC(=O)N2CCSCC2)C[C@@]2(C(=O)OCC)CCCC=C12,.,.,-7.5,.,.,.
SMILES,HCV inhibitor,Pf growth 96h,HCMV inh,Pf growth 48h,Sm TGR block,SARS PLP yeast
CCS(=O)(=O)N1CCN(c2ccc([N+](=O)[O-])c(NC(C)c3ccccc3)c2)CC1 (stereo unspecified),?,?,?,?,-1.0%,6.0%
CCOc1ccc(N(CC(=O)NCc2ccco2)S(C)(=O)=O)cc1,20.6%,-0.1%,46.4,53.5%,50.1µM*,0.8%
CCOCc1cc(=O)[nH]c(SC)n1,12.2%,-15.3%,-60.1*,1.7%,9.0%,3.7%
CCOc1ccccc1-c1noc(CSc2nnc(-c3ccccc3)n2-c2ccc(F)cc2)n1,.,.,7.9,.,1.4%,.
COc1ccc(Cc2nnc(NC(=O)Nc3ccc(C)cc3)s2)cc1OC,5.5%,-1.7%,47.9,-2.1%[0.00184 µM],-2.1%,-2.1%
CC/C(=N/Nc1ccccc1Cl)c1cnnc(-c2ccccc2)n1,?,1.04µM*,-30.2,2.33µM*,0.9%,-4.5%
CS(=O)(=O)c1ccc2nc(N)sc2c1,5.6%,2.3%,47.5,31.3%,8.4%,12.2%
COc1ccc(S(=O)(=O)Nc2c(C)cc(C)cc2C)c2cccnc12,14.3%,-19.0%,-61.8*,22.5%,2.5%,5.1%
CSC1=NC(C(Cl)(Cl)Cl)N=C(c2ccc(C)cc2)N1 (stereo unspecified),?,?,-71.2*,11.7µM*,-14.8%,-3.2%
COC1=C(C)C(O)=C(C(=O)/C=C/c2ccccc2)C(=O)C1(C)C,2.1%,?,-77.4*,?,?,5.5%
CCOC(=O)C(C)Sc1nc2c(c(=O)[nH]c(=O)n2C)n1Cc1ccc(Cl)cc1 (stereo unspecified),2.82µM*,?,43.2,?,3.0%,2.2%
Cc1cccc(OC(C)C(=O)Nc2cc(Cl)ccc2-n2cncn2)c1 (stereo unspecified),?,?,0.0,4.15µM*,0.6%,6.3%
Cc1ccc(SCC(=O)OC(C)C(=O)NCc2ccccc2)cc1 (stereo unspecified),26.1%,?,-4.9,41.3%,6.1%,-4.5%
CC1CCCCC1NC(=O)CSc1nnc(COc2ccc(Cl)cc2)o1 (stereo unspecified),-6.4%,14.8%,-33.1,10.3%,4.4%,3.8%
COc1ccc2c(C)cc3n[nH]c(=S)n3c2c1,0.4%,55.6%,?,5.2%,-3.3%,-1.8%
